# Activity calls are given as the source filed them.
# What was measured:
# Albumin (Bos taurus) = Albumin (Bos taurus) (UniProt P02769); assay: compounds binding labelled BSA control protein – biochemical, small-molecule microarray, Alexa647 label, 635/667 nm fluorescence, artefact control for SMM control protein annotation, profiling panel (AID 1118); settings: BSA-A647 binding, fluorescence 635 nm, higher = more signal;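 note: score merges 667 nm emission intensity and signal-to-noise per printed compound spot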
# [1] = probe aXIP binding to arrayed compounds – biochemical, NeuroSMM set, 635/667 nm fluorescence, primary screen (AID 1119); settings: small-molecule microarray, higher = more signal, called active from +8 up or from −8 down;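 note: probe is the protein aXip251-270 applied at 1 µg/mL to compound-printed slides; binding of probe to printed compounds measured as 667 nm fluorescence plus signal to noise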
# [2] = probe aNOTCH3 binding on compound microarray – biochemical, small-molecule microarray, 635/667 nm fluorescence, primary screen (AID 1120); settings: higher = more signal;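 note: probe is a biotin-tagged antibody raised against NOTCH3 rather than NOTCH3 protein; score merges spot fluorescence near 667 nm with spot signal to noise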
# [3] = probe aNOTCH2 binding on compound microarray – biochemical, small-molecule microarray, 635/667 nm fluorescence, primary screen (AID 1121); settings: higher = more signal;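 note: score merges feature fluorescence read at 667 nm with its signal to noise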
# [4] = target: Carbonic anhydrase 2 (Homo sapiens) (UniProt P00918); assay: compounds binding carbonic anhydrase 2 – biochemical, small-molecule microarray, Alexa647-labelled CAII, profiling panel (AID 1122); settings: CAII-A647 binding fluorescence, higher = more signal
# [5] = COS7 lysate on small-molecule microarray, probe aHis, 635 nm (AID 1123); settings: COS7 cell lysate, fluorescence, higher = more signal;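 note: z-score combines 667nm fluorescence intensity with signal-to-noise per printed compound spot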
# [6] = probe aLAP1 signal on lysate-treated microarray – cell lysate, small-molecule microarray, COS7 lysate, primary screen (AID 1124); settings: probe aLAP1, fluorescence, higher = more signal;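 note: lysate comes from COS7 cells expressing LAP1 and is applied at 0.3 µg/mL; score merges spot fluorescence near 667 nm with signal-to-noise over triplicate slides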
# Sam68 (KHDRBS1) = assay: compounds binding KHDRBS1 protein – biochemical, small-molecule microarray, 635 nm fluorescence, primary screen (AID 1125); settings: higher = more signal;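 note: score merges 667 nm channel intensity with signal to noise over triplicate slides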
# [7] = system: Chordin-like protein 2 (CHRDL2); assay: compounds binding chordin-like 2 – biochemical, small-molecule microarray, 635 nm fluorescence, primary screen (AID 1126); settings: fluorescence 635 nm, higher = more signal;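 note: printed compound slides probed with Chrdl2 protein at 4 µg/mL for 1 h at 4 C; score merges 667 nm emission intensity with signal to noise over three replicate slides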
# [8] = target: Concanavalin-A (Canavalia ensiformis) (UniProt P02866); assay: compounds binding concanavalin A lectin – biochemical, small-molecule microarray, Alexa647 label, 635 nm, artefact control for SMM control protein annotation, primary screen (AID 1127); settings: ConA-A647 binding fluorescence, higher = more signal;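 note: z combines 667 nm emission intensity with signal-to-noise across three replicate slides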
# [9] = compounds binding Alexa647 anti-His antibody – biochemical, small-molecule microarray, 635 nm fluorescence, artefact control for SMM control protein annotation, primary screen (AID 1128); settings: higher = more signal;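 note: score merges feature fluorescence with signal-to-noise for each printed compound spot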
# [10] = system: Human papillomavirus type 1a E7 protein (residues 1-88); assay: HPV1a E7 small-molecule binders, primary screen, biochemical, small-molecule microarray, residues 1-88, 635 nm (AID 1129); settings: small-molecule microarray binding, fluorescence 635 nm; higher = more signal
# [11] = target: Focal adhesion kinase 1 (Homo sapiens) (UniProt Q05397); assay: PTK2 protein binding on printed compound slides – biochemical, small-molecule microarray, 635/667 nm fluorescence, BSA, DTT, primary screen (AID 1130); settings: 635 nm fluorescence, higher = more signal;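 note: composite of spot emission at 667 nm and signal to noise over triplicate slides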
# [12] = system: Fibrinogen (Alexa647-labelled); assay: Alexa647-fibrinogen binding to printed small molecules – biochemical, small-molecule microarray, 635/667 nm fluorescence, artefact control for SMM control-protein annotation, profiling panel (AID 1131); settings: fibrinogen-A647 binding fluorescence, higher = more signal;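 note: z-score merges 667 nm fluorescence with per-spot signal-to-noise over triplicate slides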
# [13] = target: Follistatin (Homo sapiens) (UniProt P19883); assay: FST protein binding to printed compounds – biochemical, small-molecule microarray, 635/667 nm fluorescence, primary screen (AID 1132); settings: 635 nm fluorescence, higher = more signal
# [14] = target: Fibroblast growth factor 2 (Homo sapiens) (UniProt P09038); assay: basic fibroblast growth factor binding to printed compounds – biochemical, small-molecule microarray, 635/667 nm fluorescence, primary screen (AID 1133); settings: FGF2, fluorescence 635/667, higher = more signal
# [15] = JC-1 mitochondrial potential readout, lung cancer cells – cell-based, A549, JC-1 fluorescence, basal, 24 h, 100 nL, profiling panel (AID 1138); settings: higher = more signal;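 note: A549 lung adenocarcinoma cells under basal conditions with no added stimulus; test concentration not given here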
# Lefty1 = Lefty1 protein binding to printed compounds – biochemical, small-molecule microarray, 635/667 nm fluorescence, primary screen (AID 1139); settings: fluorescence 635/667, higher = more signal
# [16] = system: wheat germ agglutinin (Triticum aestivum), Alexa647-labelled; assay: Alexa647-WGA lectin binding to printed small molecules – biochemical, small-molecule microarray, 635/667 nm fluorescence, artefact control for SMM control-protein annotation, profiling panel (AID 1140); settings: WGA-A647 binding, 635 nm fluorescence, higher = more signal;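 note: score merges 667 nm feature emission with signal to noise over triplicate slides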
# [17] = target: Luciferin 4-monooxygenase (Photinus pyralis) (UniProt P08659); assay: inhibition of purified Photinus pyralis luciferase – biochemical, luminescence, purified enzyme, 2006 set, primary screen (AID 1141); settings: purified firefly luciferase, SteadyGlo luminescence, 30 min; higher = more signal, called active from +8 up or from −8 down;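 note: cell-free assay with purified firefly luciferase at 100 ng per well in PBS; test concentration not given here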
# Chain of Luciferin 4-monooxygenase (Photinus pyralis) (P08659 whole entry, looked up): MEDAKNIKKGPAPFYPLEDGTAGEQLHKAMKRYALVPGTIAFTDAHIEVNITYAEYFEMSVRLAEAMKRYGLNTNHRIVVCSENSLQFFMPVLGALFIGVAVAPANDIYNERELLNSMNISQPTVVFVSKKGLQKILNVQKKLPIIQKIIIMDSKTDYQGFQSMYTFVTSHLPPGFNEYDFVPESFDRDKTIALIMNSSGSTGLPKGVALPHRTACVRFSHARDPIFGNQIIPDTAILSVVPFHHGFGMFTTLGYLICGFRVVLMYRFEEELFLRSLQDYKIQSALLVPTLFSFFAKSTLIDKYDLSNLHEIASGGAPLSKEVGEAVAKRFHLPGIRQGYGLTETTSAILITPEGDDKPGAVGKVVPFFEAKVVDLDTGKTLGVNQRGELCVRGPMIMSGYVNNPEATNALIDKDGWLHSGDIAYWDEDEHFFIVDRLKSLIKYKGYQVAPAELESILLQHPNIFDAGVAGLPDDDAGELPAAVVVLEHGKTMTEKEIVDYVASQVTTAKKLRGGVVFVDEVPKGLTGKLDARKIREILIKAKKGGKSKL
# Chain of Follistatin (Homo sapiens) (P19883 whole entry, looked up): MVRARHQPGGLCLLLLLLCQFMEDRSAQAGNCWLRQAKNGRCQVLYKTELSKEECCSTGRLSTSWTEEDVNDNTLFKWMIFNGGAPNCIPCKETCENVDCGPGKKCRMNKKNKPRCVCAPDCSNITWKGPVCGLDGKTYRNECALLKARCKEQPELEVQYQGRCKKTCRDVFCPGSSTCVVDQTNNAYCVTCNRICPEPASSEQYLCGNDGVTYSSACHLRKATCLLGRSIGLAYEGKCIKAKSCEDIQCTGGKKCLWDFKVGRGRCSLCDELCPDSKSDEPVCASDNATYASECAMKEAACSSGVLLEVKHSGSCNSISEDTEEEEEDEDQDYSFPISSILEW
# Chain of Focal adhesion kinase 1 (Homo sapiens) (Q05397 whole entry, looked up): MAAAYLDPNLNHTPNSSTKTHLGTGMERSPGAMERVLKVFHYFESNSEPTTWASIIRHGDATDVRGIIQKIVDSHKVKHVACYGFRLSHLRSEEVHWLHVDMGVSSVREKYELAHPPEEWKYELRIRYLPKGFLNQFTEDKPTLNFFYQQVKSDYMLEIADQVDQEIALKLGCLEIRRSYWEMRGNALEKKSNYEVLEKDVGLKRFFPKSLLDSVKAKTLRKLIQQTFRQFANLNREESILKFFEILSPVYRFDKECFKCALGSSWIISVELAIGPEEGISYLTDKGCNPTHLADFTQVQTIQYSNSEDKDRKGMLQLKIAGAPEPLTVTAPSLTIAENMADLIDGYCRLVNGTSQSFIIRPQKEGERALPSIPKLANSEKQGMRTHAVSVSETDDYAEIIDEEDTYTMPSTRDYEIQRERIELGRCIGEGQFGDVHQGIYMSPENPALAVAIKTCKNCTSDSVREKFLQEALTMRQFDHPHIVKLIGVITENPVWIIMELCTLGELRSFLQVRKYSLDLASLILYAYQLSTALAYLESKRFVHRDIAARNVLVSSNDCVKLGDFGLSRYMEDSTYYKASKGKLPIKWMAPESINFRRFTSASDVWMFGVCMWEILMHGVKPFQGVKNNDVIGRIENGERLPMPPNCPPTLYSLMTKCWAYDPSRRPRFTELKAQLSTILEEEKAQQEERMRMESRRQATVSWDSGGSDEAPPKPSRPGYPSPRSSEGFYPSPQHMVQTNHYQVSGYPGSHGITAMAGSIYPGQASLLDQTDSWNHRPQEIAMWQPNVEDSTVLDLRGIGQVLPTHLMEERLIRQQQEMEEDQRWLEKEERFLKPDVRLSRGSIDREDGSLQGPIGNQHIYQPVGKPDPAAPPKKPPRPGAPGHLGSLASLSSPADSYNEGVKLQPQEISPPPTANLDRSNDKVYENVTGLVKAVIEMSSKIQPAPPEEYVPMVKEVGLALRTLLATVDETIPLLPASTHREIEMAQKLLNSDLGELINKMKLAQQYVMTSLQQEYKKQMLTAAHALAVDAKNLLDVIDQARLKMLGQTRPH
# Chain of Concanavalin-A (Canavalia ensiformis) (P02866 whole entry, looked up): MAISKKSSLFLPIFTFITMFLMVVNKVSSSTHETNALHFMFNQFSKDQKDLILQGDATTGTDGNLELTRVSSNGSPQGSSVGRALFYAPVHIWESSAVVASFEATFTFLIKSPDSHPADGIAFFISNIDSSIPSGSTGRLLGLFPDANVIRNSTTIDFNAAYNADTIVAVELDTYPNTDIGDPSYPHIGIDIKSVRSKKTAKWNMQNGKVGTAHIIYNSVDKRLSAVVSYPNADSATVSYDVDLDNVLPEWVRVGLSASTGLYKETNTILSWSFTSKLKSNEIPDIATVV
# Chain of Albumin (Bos taurus) (P02769 whole entry, looked up): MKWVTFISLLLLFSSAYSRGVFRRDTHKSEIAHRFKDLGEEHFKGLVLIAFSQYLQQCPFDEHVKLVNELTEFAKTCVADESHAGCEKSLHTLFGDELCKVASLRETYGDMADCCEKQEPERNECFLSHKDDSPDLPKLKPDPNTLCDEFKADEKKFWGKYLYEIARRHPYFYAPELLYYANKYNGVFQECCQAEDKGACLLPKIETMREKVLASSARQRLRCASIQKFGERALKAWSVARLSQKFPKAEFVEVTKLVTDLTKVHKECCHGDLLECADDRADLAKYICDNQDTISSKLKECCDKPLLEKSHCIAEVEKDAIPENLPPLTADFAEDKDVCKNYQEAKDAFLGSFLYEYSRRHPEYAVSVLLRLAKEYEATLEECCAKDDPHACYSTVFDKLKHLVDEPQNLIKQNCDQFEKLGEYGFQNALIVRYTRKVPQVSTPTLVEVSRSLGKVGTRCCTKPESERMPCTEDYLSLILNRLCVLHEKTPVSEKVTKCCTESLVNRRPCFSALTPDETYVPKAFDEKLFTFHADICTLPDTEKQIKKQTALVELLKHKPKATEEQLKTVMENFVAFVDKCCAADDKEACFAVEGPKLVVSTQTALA
# Chain of Fibroblast growth factor 2 (Homo sapiens) (P09038 whole entry, looked up): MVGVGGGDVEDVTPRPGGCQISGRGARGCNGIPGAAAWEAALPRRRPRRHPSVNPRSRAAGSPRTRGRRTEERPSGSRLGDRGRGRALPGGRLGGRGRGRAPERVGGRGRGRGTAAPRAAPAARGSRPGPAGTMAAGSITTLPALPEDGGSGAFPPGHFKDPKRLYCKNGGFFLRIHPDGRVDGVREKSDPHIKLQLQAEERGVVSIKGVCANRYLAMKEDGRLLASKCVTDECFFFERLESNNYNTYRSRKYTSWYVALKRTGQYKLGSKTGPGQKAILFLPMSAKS
Structure (SMILES),composite z-score (Albumin (Bos taurus)),composite Z-score [1],composite z-score [2],composite z-score [3],composite z-score [4],composite z-score [5],composite z-score [6],composite z-score (Sam68 (KHDRBS1)),composite z-score [7],composite z-score [8],composite z-score [9],composite z-score [10],composite z-score [11],composite z-score [12],composite z-score [13],composite z-score [14],z-score [15],composite z-score (Lefty1),composite z-score [16],z-score [17]
C=CCNC(=O)[C@H]1[C@@H]2C(=O)O[C@@H](c3ccccc3)[C@@H](c3ccccc3)N2[C@@H](c2ccc(O)cc2)[C@]12C(=O)Nc1ccccc12,-0.118,-0.139 (inactive),-0.278,-0.0681,0.331,0.45,0.219,1.07,-0.21,0.872,0.809,0.642,-0.176,0.13,0.719,0.757,0.914,-0.319,-0.496,-1.57 (inactive)
COC(=O)[C@@]1(Cc2ccc(OC)cc2)[C@H]2c3cc(C(=O)N(C)C)n(Cc4c(CO)[nH]cc(C)c4=O)c3C[C@H]2CN1C(=O)c1ccccc1,0.302,0.0713 (inactive),0.23,0.484,0.876,2.97,0.221,0.55,-0.31,0.554,0.566,1.18,1.93,0.0557,0.0689,-0.583,0.144,0.0267,0.19,1.48 (inactive)
O=C1C[C@@](C(=O)NCC(F)(F)F)(c2ccc([N+](=O)[O-])cc2)[C@@H](c2ccc(CO)cc2I)N1CC12CC3CC(CC(C3)C1)C2,0.506,0.0839 (inactive),-0.056,-0.13,0.517,1.48,1.15,1.29,-0.0117,1.12,1.31,0.722,-0.0231,0.93,0.994,1.34,1.73,1.22,0.249,-0.251 (inactive)
CC1CC/C=C\[C@H]2OC34C=CCN(CCN5CCOCC5)C(=O)[C@H]3N(C(CO)C(C)C)C(=O)[C@@H]4C2C(=O)O1 (stereo not given in full),-0.466,0.769 (inactive),-0.111,-0.0837,0.854,0.214,1.47,0.889,-0.571,0.475,-0.622,-0.033,-0.125,-0.248,-0.277,-0.3,0.302,0.544,-0.281,-0.723 (inactive)
COCCOC(=O)N1C(=O)[C@@]2(c3cc(C#CCNC(N)=O)ccc31)[C@H](c1ccc(O)cc1)N1[C@H](c3ccccc3)[C@H](c3ccccc3)OC(=O)[C@H]1[C@@H]2C(=O)N1CCc2cc(OC)c(OC)cc2C1,0.397,0.443 (inactive),0.0962,-0.0928,0.414,0.781,-0.0347,1.21,0.431,0.764,1.24,1.11,1.33,0.336,1.36,0.636,-0.683,0.8,0.815,-1.45 (inactive)
CC(C)N1CC=CC23O[C@@H]4/C=C\CCCOC(=O)C4[C@H]2C(=O)N(C(C)CO)[C@@H]3C1=O (stereo not given in full),-0.446,0.0835 (inactive),-0.24,-0.177,0.913,0.17,-0.443,-0.222,-0.956,-0.313,-0.201,-0.829,-0.246,-1.91,-0.755,-1.31,0.0728,-0.246,0.33,0.281 (inactive)
COC(=O)C1(CC(C)C)C=C2C(=C(C)C(=O)C2C)CN1 (stereo not given),-0.293,1.64 (inactive),0.786,0.175,0.754,1.63,0.311,-0.0177,0.0633,-0.667,2.95,0.098,0.183,-0.423,0.901,-0.583,1.05,-0.368,0.67,1.98 (inactive)
COc1ccc(NN2C(C(O)c3ccc(F)cc3)C=CC3C(=O)N(C4CCCCC4)C(=O)C32)cc1 (stereo not given),0.861,-0.0189 (inactive),0.183,-0.0161,0.649,1.39,0.0892,1.29,-0.0299,1.13,0.683,1.25,0.382,0.997,1.15,0.314,-0.462,0.174,1.14,0.613 (inactive)
C=CCN1C(=O)[C@]2(O[C@H](CCO)[C@@H]([Si](C)(C)c3ccc(OC)cc3)[C@@H]2C)c2cc(N3C(=O)c4ccccc4Oc4ccccc43)ccc21,0.493,-0.0467 (inactive),-0.0328,-0.125,0.467,0.506,0.199,1.11,-0.175,0.91,0.309,1.14,0.215,0.694,0.157,0.0857,-1.36,0.591,0.51,0.368 (inactive)
[N-]=[N+]=NCc1ccccc1[C@H]1OC(c2ccc(OCCCO)cc2)=N[C@@]1(Cc1ccccc1N=[N+]=[N-])C(=O)N1CCOCC1,0.939,0.594 (inactive),0.0159,-0.0895,0.676,2.57,-0.14,1.3,-0.596,1.14,0.574,1.21,0.993,1.04,0.526,-0.335,0.704,0.0349,1.07,-2.44 (inactive)

# Source: PubChem BioAssay
